Results filed as inconclusive are left out. Active and inactive are the calls of the source. Calls come from the whole dose curve; as a rule, active = well fitted curve in the direction sought with a large enough effect; inconclusive = small, poorly fitted or top-dose-only effect, or another doubt; inactive = no such curve, though single readings can be large; an effect the other way counts as inactive or inconclusive. Residues, ends and D or L forms follow the SMILES beside them. *: point of attachment. Cbz = O=C(OCc1ccccc1)*
Tests used:
[1] = qHTS of pediatric cancer cell lines to identify multiple opportunities for drug repurposing: Confirmatory screen for TC32 cells (AID 1347118);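 note: cells exposed to compound for 48 h before the read; nearly all actives have a fitted effect of over 65% in size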; note: potency is the fitted concentration of half-maximal effect
Procedure, shortened: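 TC32 cells, 500-1,000/well in growth medium, compound-treated 48 h at 37 °C; viability from CellTiter-Glo luminescence. Primary screen: MIPE 11-point (0.78 nM–46 µM final), NPC 8-point (0.59 nM–46 µM final); confirmatory at 11-point dilutions.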

[2] = qHTS of pediatric cancer cell lines to identify multiple opportunities for drug repurposing: Confirmatory screen for MG 63 (6-TG R) cells (AID 1347119); note: nearly all actives have a fitted effect of over 55% in size; note: potency is the fitted concentration of half-maximal effect
Procedure, shortened: (§1)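 Cells (500-1,000/well) rested 5 h, then received compounds for 48 h; metabolically active cells were measured by CellTiter-Glo luminescence. Final concentrations spanned up to 46 µM (MIPE, 11-point) or 0.59 nM-46 µM (NPC, 8-point) in primary screens, 11-point in follow-ups.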

[3] = qHTS of pediatric cancer cell lines to identify multiple opportunities for drug repurposing: Confirmatory screen for Rh18 cells (AID 1347125); note: nearly all actives have a fitted effect of over 55% in size; note: potency is the fitted concentration of half-maximal effect
Procedure, shortened: as §1

[4] = qHTS of pediatric cancer cell lines to identify multiple opportunities for drug repurposing: Confirmatory screen for Saos-2 cells (AID 1347127); note: nearly all actives have a fitted effect of over 60% in size; note: potency is the fitted concentration of half-maximal effect
Procedure, shortened: as §1

[5] = qHTS of pediatric cancer cell lines to identify multiple opportunities for drug repurposing: Confirmatory screen for OHS-50 cells (AID 1347128);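 note: compound exposure lasted 48 h at 37 degrees C; nearly all actives have a fitted effect of over 55% in size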; note: potency is the fitted concentration of half-maximal effect
Procedure, shortened: as §1

[6] = qHTS of pediatric cancer cell lines to identify multiple opportunities for drug repurposing: Confirmatory screen for SK-N-SH cells (AID 1347129);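 note: cells exposed to compound for 48 h before viability read; nearly all actives have a fitted effect of over 60% in size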; note: potency is the fitted concentration of half-maximal effect
Procedure, shortened: as §1

[7] = test system: Zika virus NS2B-NS3 protease; experiment: Primary screen GU AMC qHTS for Zika virus inhibitors (AID 1347154); note: nearly all actives have a fitted effect of over 70% in size
Procedure, shortened: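 Fluorogenic AMC-substrate cleavage by noncovalent NS2B-NS3 protease complex (25 nM, pH 8.0 Tris buffer with Tween 20) followed for 15 minutes at room temperature (~20% conversion). Percent inhibition from ex340/em450 signal change, fitted by 4-parameter Hill equation.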

[8] = qHTS of pediatric cancer cell lines to identify multiple opportunities for drug repurposing: Confirmatory screen for SJ-GBM2 cells (AID 1347116); note: nearly all actives have a fitted effect of over 60% in size; note: potency is the fitted concentration of half-maximal effect
Procedure, shortened: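 Viability measured as metabolically active cells via CellTiter-Glo luminescence following 48 hours of compound exposure, 11-point dilutions in confirmatory testing. 500-1,000 cells/well plated 5 hours before dosing; controls were DMSO and 2.3 µM bortezomib.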

[9] = qHTS of pediatric cancer cell lines to identify multiple opportunities for drug repurposing: Confirmatory screen for Rh30 cells (AID 1347126); note: nearly all actives have a fitted effect of over 55% in size; note: potency is the fitted concentration of half-maximal effect
Procedure, shortened: as §1

[10] = qHTS of pediatric cancer cell lines to identify multiple opportunities for drug repurposing: Confirmatory screen for U-2 OS cells (AID 1347122); note: nearly all actives have a fitted effect of over 65% in size; note: potency is the fitted concentration of half-maximal effect
Procedure, shortened: as §1

[11] = qHTS of pediatric cancer cell lines to identify multiple opportunities for drug repurposing: Confirmatory screen for Rh41 cells (AID 1347123);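 note: potency is the fitted concentration of half-maximal effect; 48 h compound exposure; nearly all actives have a fitted effect of over 60% in size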
Procedure, shortened: as §1

[12] = qHTS of pediatric cancer cell lines to identify multiple opportunities for drug repurposing: Confirmatory screen for RD cells (AID 1347124);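 note: cells exposed to compound for 48 h before viability readout; nearly all actives have a fitted effect of over 65% in size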; note: potency is the fitted concentration of half-maximal effect
Procedure, shortened: as §1

[13] = qHTS of pediatric cancer cell lines to identify multiple opportunities for drug repurposing: Confirmatory screen for control Hh wild type fibroblast cells (AID 1347121); note: nearly all actives have a fitted effect of over 70% in size; note: potency is the fitted concentration of half-maximal effect
Procedure, shortened: as §1

[14] = qHTS of pediatric cancer cell lines to identify multiple opportunities for drug repurposing: Confirmatory screen for BT-37 cells (AID 1347117); details: BT-37 pediatric cancer cells, viability; activity change, negative = cytotoxic: at 45.9 µM (top of the series)
Procedure, shortened: as §1

[15] = test system: Zika virus NS2B-NS3 protease (unlinked); experiment: Optimization of GU AMC qHTS for Zika virus inhibitors: Unlinked NS2B-NS3 protease assay (AID 1347151); note: nearly all actives have a fitted effect of over 80% in size
Procedure, shortened: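 Fluorescence read-out (340 nm ex / 450 nm em) of AMC peptide cleavage, taken immediately and after 15 min at room temperature (~20% conversion). Enzyme was the unlinked NS2B–NS3 complex at 25 nM in Tris pH 8.0 buffer.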

Measured: Potency

CC(=O)ON=C1C(c2c(O)[nH]c3cc(Br)ccc23)=Nc2ccccc21
inactive: [7]
active: [1] 16.5 µM | [2] 18.5 µM | [3] 13.1 µM | [4] 13.1 µM | [5] 14.7 µM | [6] 23.5 µM

C=Cc1c(C)c2cc3nc(cc4[nH]c(cc5nc(cc1[nH]2)C(C)=C5CCC(=O)O)c(CCC(=O)OC)c4C)[C@@]1(C)C3=CC=C(C(=O)OC)[C@H]1C(=O)OC
inactive: [8] | [3] | [9] | [4] | [5] | [6]

CNC(=O)Nc1ccc(-c2nc(N3CC4CCC(C3)O4)c3cnn(C4CCC5(CC4)OCCO5)c3n2)cc1
active: [8] 1.04 µM | [1] 0.369 µM | [2] 0.0329 µM | [10] 0.522 µM | [11] 0.131 µM | [12] 0.522 µM | [3] 0.233 µM | [9] 0.329 µM | [4] 1.31 µM | [5] 3.29 µM
inactive: [7]

COc1cccc2c1C(=O)c1c(O)c3c(c(O)c1C2=O)C[C@@](O)(C(=O)CO)C[C@@H]3O[C@H]1C[C@H](N)[C@H](OC2CCCCO2)[C@H](C)O1 (stereo partly specified)
active: [1] 0.465 µM | [2] 1.47 µM | [11] 2.93 µM | [3] 18.5 µM | [5] 14.7 µM
inactive: [9] | [7]

CC(C)C[C@H](NC(=O)CNC(=O)c1cc(Cl)ccc1Cl)B1OC(=O)CC(CC(=O)O)(C(=O)O)O1 (stereo partly specified)
inactive: [7]
active: [8] 0.147 µM | [1] 0.465 µM | [13] 16.5 µM | [10] 0.827 µM | [12] 0.414 µM | [3] 0.369 µM | [9] 2.33 µM | [4] 4.65 µM

NS(=O)(=O)OC[C@@H]1C[C@@H](n2ccc3c(N[C@H]4CCc5ccccc54)ncnc32)C[C@H]1O
not listed: [6] | [11] | [13] | [14] | [15]
inactive: all other assays above

COc1cccc2c1C(=O)c1c(O)c3c(c(O)c1C2=O)C[C@@](O)(C(=O)CO)C[C@@H]3O[C@H]1C[C@H](N)[C@@H](O)[C@H](C)O1
active: [8] 0.737 µM | [1] 0.131 µM | [12] 3.29 µM | [3] 0.585 µM | [4] 0.293 µM | [5] 1.47 µM | [6] 0.332 µM

CC(C(C)N1CC(=O)NC(=O)C1)N1CC(=O)NC(=O)C1 (stereo unspecified)
inactive: [10] | [12] | [3] | [9] | [4] | [5] | [7]
active: [1] 4.14 µM | [2] 5.22 µM

O=C(NCc1ccccc1)[C@H](Cc1ccccc1)NC(=O)[C@@H]1O[C@@H]1C(=O)NCCc1ccc(O)cc1
inactive: [8] | [12] | [3] | [9] | [4] | [6] | [7]
active: [1] 0.165 µM

COc1cc(C[C@@H](CO)[C@H](CO)Cc2ccc(O)c(OC)c2)ccc1O
active: [1] 9.27 µM | [12] 16.5 µM
inactive: [2] | [13] | [3] | [6] | [7]

N#Cc1c(NC(=O)c2cccc3ccccc23)sc2c1CCCC2
active: [1] 0.233 µM | [2] 0.329 µM | [10] 0.657 µM | [4] 0.261 µM
inactive: [13] | [3] | [9] | [7]

CC[C@]12C=CCN3CC[C@@]4(c5cc([C@@]6(C(=O)OC)C[C@H]7C[C@@H](C(C)(F)F)CN(Cc8c6[nH]c6ccccc86)C7)c(OC)cc5N(C)[C@H]4[C@@](O)(C(=O)OC)[C@H]1OC(C)=O)[C@@H]32
active: [1] 9.27 µM | [11] 3.69 µM
not listed: [9] | [13] | [14] | [15]
inactive: all other assays above

CC(C)C[C@@H](C=O)NC(=O)[C@H](CC(C)C)NC(=O)[C@H](CC(C)C)NC(=O)OCc1ccccc1 (Cbz-Leu-Leu-Leu-aldehyde)
active: [8] 1.04 µM | [1] 0.827 µM | [2] 0.585 µM | [10] 2.08 µM | [12] 0.657 µM | [3] 1.65 µM | [9] 3.29 µM | [4] 1.47 µM | [6] 0.833 µM
inactive: [7]

CCOC(=O)[C@@H](N)Cc1ccc(-c2cc(O[C@H](c3ccc(Cl)cc3-n3ccc(C)n3)C(F)(F)F)nc(N)n2)cc1
active: [1] 23.3 µM | [11] 14.7 µM
inactive: [8] | [7]

COC(=O)C1C2CC3c4[nH]c5cc(OC)ccc5c4CCN3CC2CC(OC(=O)c2cc(OC)c(OC)c(OC)c2)C1OC (stereo unspecified)
inactive: [7]
active: [14] 1.47 µM | [11] 11.7 µM | [3] 16.5 µM | [4] 5.85 µM

COc1cc(O)c2c(c1)C1OC1C[C@H](O)[C@H](O)C(=O)C=CC[C@H](C)OC2=O (stereo partly specified)
active: [8] 5.85 µM | [1] 9.27 µM | [2] 5.85 µM | [11] 0.165 µM | [3] 18.5 µM | [4] 9.27 µM

CC(=O)N1CCN(c2ccc(OCc3nn(C)c(C)c3-c3cccc4c(CCCOc5cccc6ccccc56)c(C(=O)O)n(Cc5cccnc5)c34)cc2)CC1
inactive: [2]

O=C(O)C[C@H](O)C[C@H](O)C=Cc1c(C2CC2)nc2ccccc2c1-c1ccc(F)cc1
active: [11] 4.65 µM

O=C(C=Cc1ccc(CN(CCO)CCc2c[nH]c3ccccc23)cc1)NO
active: [11] 0.0585 µM

CCc1cnn2c(NCc3ccc[n+]([O-])c3)cc(N3CCCC[C@@H]3CCO)nc12
inactive: [4]

N#Cc1c(C2CCNCC2)cc(-c2c(O)cccc2OCC2CC2)nc1N
inactive: [4]

CCCCCCCCc1ccc(CCC(N)(CO)CO)cc1
inactive: [15]

— PubChem BioAssay (NCATS)
